The values that follow come from PubChem BioAssay (NCI).

The structures appear in SMILES notation. Compounds without any hit were thinned out: in the full panel of roughly 79,000, 15% have a hit. Unmarked numbers belong to inactive results. Calls of active or inactive are those of the source. No stated cut-off is given here; in the data, active means growth inhibition above about 70%; inactive means the rest.

A short description of assay [1]: NCI Yeast Anticancer Drug Screen. Data for the rad50 strain (AID 155).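 Further: 0% = growth of vehicle-only cultures of the same strain.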 As to conditions: S. cerevisiae rad50 strain growth inhibition, hits give high values. Summed up:
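Genetically altered yeast (DNA repair pathway); compound treatment; growth inhibition vs vehicle ctrl.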

The nature of assay [2]: NCI Yeast Anticancer Drug Screen. Data for the mec2-1 strain (AID 157). As to conditions: S. cerevisiae mec2-1 strain, hits give high values. Summed up:
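Test agents were screened against the mec2-1 yeast strain, with defined DNA repair or cell cycle alteration. Growth was scored as inhibition against vehicle-only controls.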

A short description of assay [3]: NCI Yeast Anticancer Drug Screen. Data for the sgs1 mgt1 strain (AID 161).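 Further: 0% = growth of cultures given vehicle only.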 As to conditions: S. cerevisiae sgs1 mgt1 strain, hits give high values. The method, boiled down: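 Read-out: growth inhibition vs vehicle controls. Cells: mutant yeast strain deficient in DNA damage repair.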
A short description of assay [4]: NCI Yeast Anticancer Drug Screen. Data for the cln2 rad14 strain (AID 165).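 Further: 0% = growth equal to vehicle treated cultures.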 As to conditions: S. cerevisiae cln2 rad14 strain, hits give high values. Summed up: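 Growth of compound-exposed yeast (cln2 rad14 genotype) measured and expressed as inhibition relative to vehicle.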
The nature of assay [5]: NCI Yeast Anticancer Drug Screen. Data for the bub3 strain (AID 167). As to conditions: S. cerevisiae bub3 mutant strain, hits give high values. The method, boiled down: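 Yeast carrying a defined mutation is treated with each compound, and growth is compared with that of vehicle-exposed cells to give inhibition.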
Assay [6] can be described thus: NCI Yeast Anticancer Drug Screen. Data for the mlh1 rad18 strain (AID 175). As to conditions: S. cerevisiae mlh1 rad18 strain growth inhibition, hits give high values. The method, boiled down:
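In this whole-cell yeast screen, a strain with altered DNA damage repair is challenged with compound, and its growth is measured against matched vehicle-treated controls.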

[7] abbreviates: at 5.0 µM (retest, dose inferred, filed as 0.5).
Where [8] appears, read: at 50.0 µM (retest, dose inferred, filed as 5.0).

Take `O=C1c2ccccc2-c2ccc(O)cc21`: the growth inhibition was 58% in assay [1] (setting [7]); 95% (active) in assay [1] (setting [8]); 17% in assay [2] (setting [7]); 84% (active) in assay [2] (setting [8]); 28% in assay [3] (setting [7]); 93% (active) in assay [3] (setting [8]). Also, the growth inhibition in assay [4] (setting [7]) was 10%; in assay [4] (setting [8]), 69%; in assay [5] (setting [7]), 10%; in assay [5] (setting [8]) it was 87% (active); in assay [6] (setting [7]), -11%; in assay [6] (setting [8]) it was 90% (active).

Turning to `CCc1cnc2ccccc2c1/C=C/c1ccc(N(C)C)cc1`, the growth inhibition in assay [1] (setting [7]) is -13%; in assay [1] (setting [8]) it was 96% (active); in assay [1] (at 50.0 µM) it was 98.4% (active); in assay [2] (setting [7]), 9%; in assay [2] (setting [8]), 96% (active); in assay [2] (at 50.0 µM) it was 97.3% (active). In addition, the growth inhibition in assay [3] (setting [7]) was 4%; in assay [3] (setting [8]) it was 96% (active); in assay [3] (at 50.0 µM), 92.3% (active); in assay [5] (setting [7]), 21%; in assay [5] (setting [8]), 97% (active); in assay [5] (at 50.0 µM), 96.8% (active). The growth inhibition was -8% in assay [6] (setting [7]), 94% (active) in assay [6] (setting [8]) and 94.7% (active) in assay [6] (at 50.0 µM).

Regarding `c1ccc(-c2nc(N=C3N=c4ccccc4=N3)[nH]c2-c2ccccn2)nc1`, the growth inhibition is 59% in assay [1] (setting [7]); 96% (active) in assay [1] (setting [8]); 75.1% (active) in assay [1] (at 50.0 µM); 54% in assay [2] (setting [7]); 97% (active) in assay [2] (setting [8]); 77.8% (active) in assay [2] (at 50.0 µM). Besides, the growth inhibition in assay [3] (setting [7]) is 36%; in assay [3] (setting [8]) it was 84% (active); in assay [4] (setting [7]), 49%; in assay [4] (setting [8]), 93% (active); in assay [5] (setting [7]), 58%; in assay [5] (setting [8]) it was 80% (active). For the same compound, the growth inhibition in assay [6] (setting [7]) is 49%; in assay [6] (setting [8]), 98% (active); in assay [6] (at 50.0 µM), 75.5% (active).

Regarding `Cc1cc(O)c(O)c(C(C)(C)CC(C)(C)C)c1`, the growth inhibition in assay [1] (setting [7]) was 36%; in assay [1] (setting [8]), 87% (active); in assay [1] (at 50.0 µM) it was 91.3% (active); in assay [2] (setting [7]) it was 38%; in assay [2] (setting [8]), 83% (active); in assay [2] (at 50.0 µM), 92.5% (active). Moreover, the growth inhibition is 97% (active) in assay [3] (setting [7]); 100% (active) in assay [3] (setting [8]); 78% (active) in assay [4] (setting [7]); 100% (active) in assay [4] (setting [8]); 94% (active) in assay [5] (setting [7]); 99% (active) in assay [5] (setting [8]). The results for the growth inhibition in assay [6] (setting [7]), in assay [6] (setting [8]) and in assay [6] (at 50.0 µM) were 23%, 73% (active) and 91.2% (active), respectively.

With `Cc1ccc2[nH]cc(CC(=O)O)c2c1`, the growth inhibition was 95% (active) in assay [1] (setting [7]); 99% (active) in assay [1] (setting [8]); 97% (active) in assay [2] (setting [7]); 100% (active) in assay [2] (setting [8]); 99% (active) in assay [3] (setting [7]); 100% (active) in assay [3] (setting [8]). For the same compound, the growth inhibition in assay [4] (setting [7]) is 42%; in assay [4] (setting [8]), 99% (active); in assay [5] (setting [7]), 99% (active); in assay [5] (setting [8]), 100% (active); in assay [6] (setting [7]), 85% (active); in assay [6] (setting [8]), 99% (active).

For the compound `CC(=O)Oc1ccc(OC(C)=O)c2c1CC=CC2`, the growth inhibition in assay [1] (setting [7]) is 3%; in assay [1] (setting [8]) it was 2%; in assay [2] (setting [7]) it was -1%; in assay [2] (setting [8]), 1%; in assay [3] (setting [7]), 2%; in assay [3] (setting [8]) it was 10%. Besides, the growth inhibition in assay [4] (setting [7]) was 0%; in assay [4] (setting [8]), 11%; in assay [5] (setting [7]), 4%; in assay [5] (setting [8]), 8%; in assay [6] (setting [7]), -20%; in assay [6] (setting [8]), 2%.

With `CN(C)c1cc(N)c(Cc2c(N)cc(N(C)C)cc2Cl)c(Cl)c1`, the growth inhibition in assay [1] (setting [7]) is 5%; in assay [1] (setting [8]) it was 97% (active); in assay [2] (setting [7]), -2%; in assay [2] (setting [8]), 97% (active); in assay [3] (setting [7]) it was -4%; in assay [3] (setting [8]) it was 98% (active). The growth inhibition in assay [4] (setting [7]) was 8%; in assay [4] (setting [8]), 96% (active); in assay [5] (setting [7]), 6%; in assay [5] (setting [8]), 97% (active); in assay [6] (setting [7]) it was 1%; in assay [6] (setting [8]) it was 97% (active).

Turning to `Oc1ccc(Cc2ccc(Cl)cc2)c(O)c1`, the growth inhibition in assay [1] (setting [7]) is 3%; in assay [1] (setting [8]), 98% (active); in assay [2] (setting [7]) it was -5%; in assay [2] (setting [8]) it was 99% (active); in assay [3] (setting [7]) it was -1%; in assay [3] (setting [8]), 99% (active). Further, the growth inhibition in assay [4] (setting [7]) is 0%; in assay [4] (setting [8]) it was 98% (active); in assay [5] (setting [7]), -2%; in assay [5] (setting [8]), 99% (active); in assay [6] (setting [7]), -33%; in assay [6] (setting [8]), 98% (active).

In the case of `CCCCCCCCCC(=O)CCCCCCCCC`, the growth inhibition in assay [1] (setting [7]) was 48%; in assay [1] (setting [8]) it was 7%; in assay [2] (setting [7]) it was 30%; in assay [2] (setting [8]), 8%; in assay [3] (setting [7]), 44%; in assay [3] (setting [8]), 14%. For the same compound, the growth inhibition is 22% in assay [4] (setting [7]); 11% in assay [4] (setting [8]); 92% (active) in assay [5] (setting [7]); 38% in assay [5] (setting [8]); 32% in assay [6] (setting [7]); 35% in assay [6] (setting [8]).

Consider `Cc1cc(C(=O)c2ccccc2Cl)ccc1O`, for which the growth inhibition was 10% in assay [1] (setting [7]); 98% (active) in assay [1] (setting [8]); -5% in assay [2] (setting [7]); 99% (active) in assay [2] (setting [8]); 3% in assay [3] (setting [7]); 98% (active) in assay [3] (setting [8]). Besides, the growth inhibition was -2% in assay [4] (setting [7]); 98% (active) in assay [4] (setting [8]); -3% in assay [5] (setting [7]); 99% (active) in assay [5] (setting [8]); 10% in assay [6] (setting [7]); 98% (active) in assay [6] (setting [8]).
